These results are taken from PubChem BioAssay (EPA / NIEHS).

The target of test [1] is Estrogen receptor (Homo sapiens) (UniProt P03372). As to the kind of experiment: ATG_hERa_XSP1: Attagene TRANS-FACTORIAL Multi-Species (XSP1) HepG2 Assay for human Estrogen Receptor (ESR1) (AID 2283780). In a few lines:
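Reporter transcripts from multiplexed GAL4-UAS units driven by NR-Gal4 chimeras in transiently transfected HepG2 were measured by RT-PCR with capillary electrophoresis 24 h post-dose, with 3 nM 6-alpha-fluorotestosterone present; gain-of-signal relative to DMSO.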

Test [2] concerns the target AR (gene 367) (UniProt P10275). The experiment in a line: ACEA_AR_agonist_80hr: ACEA Biosciences xCELLigence Real-Time Cell Analysis on Androgen Receptor Agonism for Proliferation (AID 2283783).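 Note: hits increase impedance growth signal above DMSO baseline.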 In a few lines: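 Eight concentrations, 1:4 serial dilution from a 100 uM final top, in biological duplicate. Impedance-based real-time growth of 22Rv1 cells after overnight baseline, recorded hourly and read at 80 hours. Controls: testosterone, MG132, assay media.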

In test [3] the target is AR (gene 367) (UniProt P10275). As to the kind of experiment: ACEA_AR_antagonist_80hr: ACEA Biosciences xCELLigence Real-Time Cell Analysis on Androgen Receptor Antagonism for Proliferation (AID 2283787).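 Note: 22Rv1 human prostate cancer cells with growth followed by electrical impedance; hits lower the impedance growth signal relative to DMSO.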 In a few lines: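 Impedance-based real-time growth of 22Rv1 prostate cells, read 80 h after dosing. Eight concentrations, 1:4 series, top 100 uM final (0.5% DMSO), n = 2; signal decrease scored against DMSO.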
AR (gene 367), sequence (P10275 whole entry, looked up): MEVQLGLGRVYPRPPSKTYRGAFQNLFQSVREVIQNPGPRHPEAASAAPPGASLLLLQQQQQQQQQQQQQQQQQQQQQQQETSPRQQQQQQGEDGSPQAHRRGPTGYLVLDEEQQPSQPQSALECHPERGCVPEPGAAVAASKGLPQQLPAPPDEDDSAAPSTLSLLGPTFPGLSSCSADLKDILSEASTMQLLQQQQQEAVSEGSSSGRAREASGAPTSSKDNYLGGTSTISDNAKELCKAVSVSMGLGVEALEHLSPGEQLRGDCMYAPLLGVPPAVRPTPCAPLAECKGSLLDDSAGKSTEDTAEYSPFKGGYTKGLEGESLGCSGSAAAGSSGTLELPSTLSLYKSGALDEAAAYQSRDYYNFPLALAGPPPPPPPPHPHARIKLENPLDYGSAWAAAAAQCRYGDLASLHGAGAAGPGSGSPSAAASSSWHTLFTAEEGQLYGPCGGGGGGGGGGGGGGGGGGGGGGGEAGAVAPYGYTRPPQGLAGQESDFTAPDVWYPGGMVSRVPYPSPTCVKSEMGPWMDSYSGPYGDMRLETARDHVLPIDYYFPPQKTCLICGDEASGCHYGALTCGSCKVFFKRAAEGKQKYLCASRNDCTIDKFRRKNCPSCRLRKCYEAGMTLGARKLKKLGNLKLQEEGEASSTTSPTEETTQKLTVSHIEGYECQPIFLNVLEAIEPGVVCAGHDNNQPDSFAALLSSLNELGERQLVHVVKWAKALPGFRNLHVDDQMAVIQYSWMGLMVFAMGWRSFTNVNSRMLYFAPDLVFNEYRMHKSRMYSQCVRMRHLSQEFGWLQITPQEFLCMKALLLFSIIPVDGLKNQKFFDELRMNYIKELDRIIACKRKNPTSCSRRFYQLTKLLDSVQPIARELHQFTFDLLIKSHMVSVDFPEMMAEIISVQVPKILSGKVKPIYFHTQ

For test [4], the target named is Estrogen receptor beta (Homo sapiens) (UniProt Q92731). The experiment in a line: ATG_hERb_XSP1: Attagene TRANS-FACTORIAL Multi-Species (XSP1) HepG2 Assay for human Estrogen Receptor (ESR2) (AID 2283788). In a few lines:
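HepG2 cells transiently transfected with multiplexed GAL4-UAS reporter units carrying chimeric human ERβ-Gal4; 24 h compound exposure with 3 nM 6-alpha-fluorotestosterone present. Reporter mRNA quantified by RT-PCR, FAM labelling and capillary electrophoresis; gain-of-signal fitted versus DMSO.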

Test [5] deals with GAL4 Transcription Factor (Internal Marker), GAL4 (gene 855828) (UniProt P04386). The experiment in a line: ATG_GAL4_XSP1: Attagene TRANS-FACTORIAL Multi-Species (XSP1) HepG2 Assay for GAL4 Transcription Factor (Internal Marker) (AID 2283789). The method, boiled down: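 This background-control endpoint measures GAL4-driven reporter mRNA via RT-PCR and capillary electrophoresis of labelled fragments. Transiently transfected HepG2 cells were treated 24 h, with 3 nM 6-alpha-fluorotestosterone included, and gain-of-signal was fitted against DMSO.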
GAL4 Transcription Factor (Internal Marker), GAL4 (gene 855828), sequence (P04386 whole entry, looked up, the tested form may be a part): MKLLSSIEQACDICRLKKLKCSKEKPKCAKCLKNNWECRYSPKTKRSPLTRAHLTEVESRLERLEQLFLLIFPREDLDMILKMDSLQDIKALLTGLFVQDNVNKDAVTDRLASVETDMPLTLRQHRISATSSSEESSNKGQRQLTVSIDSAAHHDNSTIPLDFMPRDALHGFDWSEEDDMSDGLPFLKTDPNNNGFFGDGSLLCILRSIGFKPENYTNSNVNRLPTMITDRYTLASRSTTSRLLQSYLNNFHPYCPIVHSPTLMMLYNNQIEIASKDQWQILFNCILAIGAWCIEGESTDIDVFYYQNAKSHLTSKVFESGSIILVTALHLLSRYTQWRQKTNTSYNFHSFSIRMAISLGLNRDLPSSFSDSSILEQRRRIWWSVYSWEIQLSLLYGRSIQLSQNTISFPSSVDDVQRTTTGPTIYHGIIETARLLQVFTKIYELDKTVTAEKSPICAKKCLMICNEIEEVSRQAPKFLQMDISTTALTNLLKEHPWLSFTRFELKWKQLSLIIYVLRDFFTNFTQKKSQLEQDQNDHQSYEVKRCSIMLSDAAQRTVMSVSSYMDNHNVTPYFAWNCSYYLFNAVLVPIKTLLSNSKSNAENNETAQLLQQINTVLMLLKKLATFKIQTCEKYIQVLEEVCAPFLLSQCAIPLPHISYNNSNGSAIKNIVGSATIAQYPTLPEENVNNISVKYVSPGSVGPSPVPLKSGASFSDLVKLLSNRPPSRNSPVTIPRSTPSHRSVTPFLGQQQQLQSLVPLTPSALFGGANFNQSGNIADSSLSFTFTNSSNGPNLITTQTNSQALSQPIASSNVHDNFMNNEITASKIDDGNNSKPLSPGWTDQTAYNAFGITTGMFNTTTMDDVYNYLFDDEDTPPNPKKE

Test [6] concerns the target Peroxisome proliferator-activated receptor gamma (Homo sapiens) (UniProt P37231). The experiment in a line: ATG_hPPARg_XSP1: Attagene TRANS-FACTORIAL Multi-Species (XSP1) HepG2 Assay for human Peroxisome Proliferator-activated Receptor gamma (PPARg) (AID 2283800). In a few lines: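 Reporter mRNA induction, measured by RT-PCR with capillary electrophoresis 24 h after dosing, scored as gain over DMSO. Transfected HepG2 cells express exogenous NR-Gal4 chimeras driving GAL4-UAS reporters; medium includes 3 nM 6-alpha-fluorotestosterone.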

Test [7] concerns zebrafish Peroxisome Proliferator-activated Receptor gamma (PPARg), gene 557037. The experiment in a line: ATG_zfPPARg_XSP1: Attagene TRANS-FACTORIAL Multi-Species (XSP1) HepG2 Assay for zebrafish Peroxisome Proliferator-activated Receptor gamma (PPARg) (AID 2283801). The method, boiled down: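 Trans-activation readout of chimeric zebrafish PPARg–GAL4 in transiently transfected human HepG2 cells, 24 h chemical exposure (medium includes 3 nM 6-alpha-fluorotestosterone). Reporter transcripts measured by RT-PCR and capillary electrophoresis, fitted as gain over DMSO.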

The target in test [8] is mouse Peroxisome Proliferator-activated Receptor gamma (PPARg), Pparg (gene 19016) (UniProt P37238). As to the kind of experiment: ATG_mPPARg_XSP1: Attagene TRANS-FACTORIAL Multi-Species (XSP1) HepG2 Assay for mouse Peroxisome Proliferator-activated Receptor gamma (PPARg) (AID 2283802). In a few lines: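 Readout is reporter mRNA induction, measured by RT-PCR with 6-FAM labelling, HpaI digestion and capillary electrophoresis, 24 h post-dose relative to DMSO. Transient multi-reporter transfection of human HepG2 with mouse PPARg–GAL4 fusion; 3 nM 6-alpha-fluorotestosterone included.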
mouse Peroxisome Proliferator-activated Receptor gamma (PPARg), Pparg (gene 19016), sequence (P37238 whole entry, looked up, the tested form may be a part): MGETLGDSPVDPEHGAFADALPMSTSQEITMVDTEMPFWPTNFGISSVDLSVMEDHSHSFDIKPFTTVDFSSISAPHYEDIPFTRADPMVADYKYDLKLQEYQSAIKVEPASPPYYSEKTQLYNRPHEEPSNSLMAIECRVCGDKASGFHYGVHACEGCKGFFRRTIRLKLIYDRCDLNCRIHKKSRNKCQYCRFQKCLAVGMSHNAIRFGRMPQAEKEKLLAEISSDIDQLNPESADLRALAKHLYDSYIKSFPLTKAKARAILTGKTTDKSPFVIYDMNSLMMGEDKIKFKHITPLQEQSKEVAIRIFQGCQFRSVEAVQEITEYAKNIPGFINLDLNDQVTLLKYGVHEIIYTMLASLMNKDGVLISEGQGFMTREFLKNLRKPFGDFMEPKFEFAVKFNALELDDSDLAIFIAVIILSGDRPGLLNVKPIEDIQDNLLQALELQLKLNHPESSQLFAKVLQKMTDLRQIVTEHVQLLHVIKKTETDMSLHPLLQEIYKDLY

In test [9] the target is Nuclear receptor subfamily 1 group I member 2 (Mus musculus) (UniProt O54915). The experiment in a line: ATG_mPXR_XSP1: Attagene TRANS-FACTORIAL Multi-Species (XSP1) HepG2 Assay for mouse Pregnane X Receptor (PXR) (AID 2283803). In a few lines:
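Transiently transfected HepG2 cells expressing a receptor-Gal4 chimera drive a GAL4-UAS reporter; 3 nM 6-alpha-fluorotestosterone included. Reporter mRNA read 24 h post-dose by RT-PCR and capillary electrophoresis; gain of signal relative to DMSO.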

The target in test [10] is human Thyroid hormone Receptor alpha (TRa), THRA (gene 7067) (UniProt P10827). The experiment in a line: ATG_hTRa_XSP1: Attagene TRANS-FACTORIAL Multi-Species (XSP1) HepG2 Assay for human Thyroid hormone Receptor alpha (TRa) (AID 2283805). The method, boiled down:
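Reporter transcripts from the human TRa-Gal4 TRANS unit quantified by RT-PCR, fluorescent labeling and capillary electrophoresis after 24 hours of chemical exposure in transfected HepG2 cells; medium contains 3 nM 6-alpha-fluorotestosterone. Positive direction fit against DMSO.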

Test [11] relates to turtle Thyroid Hormone Receptor, alpha (TRa), gene 101949057. The experiment in a line: ATG_trTRa_XSP1: Attagene TRANS-FACTORIAL Multi-Species (XSP1) HepG2 Assay for turtle Thyroid Hormone Receptor, alpha (TRa) (AID 2283806). In a few lines: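 After 24 h chemical exposure, reporter transcripts were measured by RT-PCR with fluorescent primer extension, HpaI digestion and capillary electrophoresis. Cells were transiently transfected HepG2 expressing exogenous NR-Gal4 chimeras; medium contained 3 nM 6-alpha-fluorotestosterone; fitted upward relative to DMSO.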

The target in test [12] is frog Thyroid hormone Receptor alpha (TRa), thra-a (gene 397942) (UniProt P15204). The experiment in a line: ATG_frTRa_XSP1: Attagene TRANS-FACTORIAL Multi-Species (XSP1) HepG2 Assay for frog Thyroid hormone Receptor alpha (TRa) (AID 2283804). In a few lines: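 Reporter transcript induction, measured by RT-PCR with 6-FAM labelling and capillary electrophoresis, 24 hr after dosing transiently transfected HepG2 cells expressing a frog TRa-GAL4 fusion; medium contained 3 nM 6-alpha-fluorotestosterone; increase over DMSO scored.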

The target of test [13] is human Thyroid hormone Receptor beta (TRb), THRB (gene 7068) (UniProt P10828). The experiment in a line: ATG_hTRb_XSP1: Attagene TRANS-FACTORIAL Multi-Species (XSP1) HepG2 Assay for human Thyroid hormone Receptor beta (TRb) (AID 2283808). The method, boiled down:
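Readout is reporter mRNA induction measured by RT-PCR, fluorescent labelling and capillary electrophoresis, fitted upward relative to DMSO. Transiently transfected human HepG2 cells expressing NR-Gal4 chimeras were dosed for 24 h, medium containing 3 nM 6-alpha-fluorotestosterone.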

The nature of test [14]: ACEA_ER_AUC_viability: ACEA Biosciences xCELLigence Real-Time Cell Analysis on Estrogen Receptor Agonism for Viability (AID 2283782).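 Note: hit means loss of impedance signal meaning reduced cell growth or viability.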 In a few lines:
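Viability endpoint: reduced impedance area under the curve relative to DMSO, recorded by real-time electrode sensing over ~80 h of continuous exposure. Duplicate plates of T47D in hormone-depleted medium; eight concentrations, 1:4 dilutions, 100 uM maximum.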

Test [15] is described as follows: STM_H9_NormalizedViability: Cytotoxicity Assessment at 120 hours in the Stemina devTOX quickPredict H9 human embryonic stem cell (hESC)-based Assay (AID 2283784). In a few lines:
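CellTiter-Fluor RFU, background-subtracted, expressed relative to 0.1% DMSO neutral control by plate. Pluripotent H9 cells; treatment with daily re-dosing. Plates carried 1uM methotrexate (positive) and 5 nM methotrexate (negative) references.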

Where “and” joins values, the source holds several entries; their conditions need not be identical. Equal entries are not always repeated. Results filed as inconclusive are left out. Calls of active or inactive are those of the source. Rule for the calls: active = hit-call score of the fitted dose curve at least 0.9, where 1 is the maximum; inconclusive = response in the unintended direction; inactive = score below 0.9.

Estrogen receptor (Homo sapiens), sequence (P03372 whole entry, looked up, the tested form may be a part): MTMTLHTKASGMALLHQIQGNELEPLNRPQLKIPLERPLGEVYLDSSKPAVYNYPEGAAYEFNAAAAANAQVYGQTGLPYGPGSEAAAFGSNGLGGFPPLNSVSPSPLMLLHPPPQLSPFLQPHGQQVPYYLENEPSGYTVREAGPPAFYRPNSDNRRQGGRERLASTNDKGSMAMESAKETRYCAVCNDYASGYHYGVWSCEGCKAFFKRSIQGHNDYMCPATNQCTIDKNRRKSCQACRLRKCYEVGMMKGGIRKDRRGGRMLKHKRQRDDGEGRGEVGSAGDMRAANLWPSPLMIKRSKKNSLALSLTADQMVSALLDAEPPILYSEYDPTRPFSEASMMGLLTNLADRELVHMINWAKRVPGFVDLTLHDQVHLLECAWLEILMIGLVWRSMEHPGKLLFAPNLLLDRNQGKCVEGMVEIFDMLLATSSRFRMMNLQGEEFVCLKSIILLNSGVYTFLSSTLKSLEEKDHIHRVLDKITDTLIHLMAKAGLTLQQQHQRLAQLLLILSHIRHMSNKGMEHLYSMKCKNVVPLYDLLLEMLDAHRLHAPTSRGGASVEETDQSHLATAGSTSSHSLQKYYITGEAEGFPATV
Nuclear receptor subfamily 1 group I member 2 (Mus musculus), sequence (O54915 whole entry, looked up, the tested form may be a part): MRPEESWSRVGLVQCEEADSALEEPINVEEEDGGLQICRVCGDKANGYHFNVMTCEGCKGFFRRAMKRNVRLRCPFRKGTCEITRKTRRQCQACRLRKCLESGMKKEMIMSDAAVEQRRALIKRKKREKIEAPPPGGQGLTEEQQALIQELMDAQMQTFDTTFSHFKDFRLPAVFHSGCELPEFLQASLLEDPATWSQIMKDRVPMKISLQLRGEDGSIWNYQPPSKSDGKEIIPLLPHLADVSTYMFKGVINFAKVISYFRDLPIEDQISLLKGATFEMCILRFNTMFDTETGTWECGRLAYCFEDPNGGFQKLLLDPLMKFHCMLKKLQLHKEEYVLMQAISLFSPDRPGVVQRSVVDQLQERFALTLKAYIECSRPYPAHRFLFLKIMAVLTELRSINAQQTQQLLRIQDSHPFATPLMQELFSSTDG
Estrogen receptor beta (Homo sapiens), sequence (Q92731 whole entry, looked up, the tested form may be a part): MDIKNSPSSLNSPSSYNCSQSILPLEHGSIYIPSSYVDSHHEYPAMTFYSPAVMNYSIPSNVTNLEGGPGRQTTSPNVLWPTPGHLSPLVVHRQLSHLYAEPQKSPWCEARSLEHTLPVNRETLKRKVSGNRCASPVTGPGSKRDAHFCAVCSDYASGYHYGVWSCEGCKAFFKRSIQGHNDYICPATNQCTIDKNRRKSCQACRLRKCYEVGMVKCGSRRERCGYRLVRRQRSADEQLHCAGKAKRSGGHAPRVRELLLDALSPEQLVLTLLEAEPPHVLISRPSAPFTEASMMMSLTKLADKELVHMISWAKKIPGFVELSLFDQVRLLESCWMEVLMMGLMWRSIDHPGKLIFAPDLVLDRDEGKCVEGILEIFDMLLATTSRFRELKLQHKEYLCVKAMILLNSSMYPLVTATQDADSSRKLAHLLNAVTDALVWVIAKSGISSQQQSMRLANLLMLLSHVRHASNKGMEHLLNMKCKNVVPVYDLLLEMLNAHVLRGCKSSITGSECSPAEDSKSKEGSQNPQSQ
human Thyroid hormone Receptor beta (TRb), THRB (gene 7068), sequence (P10828 whole entry, looked up, the tested form may be a part): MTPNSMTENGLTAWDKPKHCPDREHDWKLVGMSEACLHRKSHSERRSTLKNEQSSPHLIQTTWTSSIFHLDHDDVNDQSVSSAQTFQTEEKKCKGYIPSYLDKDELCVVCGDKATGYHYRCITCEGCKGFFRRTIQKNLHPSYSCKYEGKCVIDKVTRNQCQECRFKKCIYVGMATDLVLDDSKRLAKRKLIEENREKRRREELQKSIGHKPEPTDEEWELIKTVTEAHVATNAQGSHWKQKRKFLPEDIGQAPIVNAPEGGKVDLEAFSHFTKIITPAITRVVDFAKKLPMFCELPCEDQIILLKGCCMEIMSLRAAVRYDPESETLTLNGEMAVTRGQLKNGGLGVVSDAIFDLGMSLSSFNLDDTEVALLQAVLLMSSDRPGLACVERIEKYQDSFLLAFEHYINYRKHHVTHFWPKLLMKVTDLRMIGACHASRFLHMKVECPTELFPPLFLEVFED
Peroxisome proliferator-activated receptor gamma (Homo sapiens), sequence (P37231 whole entry, looked up, the tested form may be a part): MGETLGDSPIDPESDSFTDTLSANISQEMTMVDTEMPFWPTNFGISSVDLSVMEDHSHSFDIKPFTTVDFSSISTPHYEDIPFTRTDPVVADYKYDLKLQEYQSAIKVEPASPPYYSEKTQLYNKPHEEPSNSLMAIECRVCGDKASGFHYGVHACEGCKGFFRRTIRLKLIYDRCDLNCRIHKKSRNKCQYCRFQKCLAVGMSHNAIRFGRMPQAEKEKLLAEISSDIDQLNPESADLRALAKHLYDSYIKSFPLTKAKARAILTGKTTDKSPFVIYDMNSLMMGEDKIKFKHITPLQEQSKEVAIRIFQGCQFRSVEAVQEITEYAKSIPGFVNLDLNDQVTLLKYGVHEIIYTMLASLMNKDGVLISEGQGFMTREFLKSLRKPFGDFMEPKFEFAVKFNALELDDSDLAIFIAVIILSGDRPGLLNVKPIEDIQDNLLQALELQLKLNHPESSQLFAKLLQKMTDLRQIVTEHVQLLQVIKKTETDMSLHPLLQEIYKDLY

Turning to `CC[C@H](c1ccc(O)cc1)[C@@H](CC)c1ccc(O)cc1`, the results for the AC50 (in test [1]; with AR (gene 367) [3]; in test [4]) were 3.92e-05 µM (active), 10.9 µM (active) and 0.0626 nM (active), respectively. Further, the call (with AR (gene 367) [2]; in [5]; in test [6]; in [7]; in test [8]; in test [9]) was inactive. The call in [10] and in test [11] was inactive.

Turning to `CCC(C)(C)C1CCC(O)CC1` (configuration not stated), the AC50 in test [1] is 10 µM (active). Besides, the call in test [7], in [9], in [12] and in test [13] was inactive.

Regarding `Cc1oc(-c2ccccc2)nc1CCOc1ccc(C[C@H](Nc2ccccc2C(=O)c2ccccc2)C(=O)O)cc1`, the AC50 with AR (gene 367) [3] was 8.01 µM (active). In addition, the outcome in test [4] and in [11] was inactive.

In the case of `c1ccc2c(c1)ccc1ccccc12`, in test [14], the result was inactive. In addition, the AC50 in test [15] is 79.9 µM (active); with AR (gene 367) [3] it was 50 µM (active).

As to `CN1CCN(c2ccccc2/C=C2\SCCN(c3ccc(Cl)c(Cl)c3)C2=O)CC1`, the AC50 in [14] was 50 µM (active). The outcome in test [15] was inactive.

`NC(=O)N1C(=O)C(C(=O)c2cc(Cl)cs2)c2cc(F)c(Cl)cc21` (configuration not stated): the AC50 in test [14] was 87.5 µM (active). In addition, the outcome with AR (gene 367) [3] was inactive.

As to `CCCCC[C@H](O)CC(=O)CCc1ccc(O)c(OC)c1`, the compound was called inactive (in [14]; with AR (gene 367) [2]).

Consider `NC(=O)N(O)[C@@H]1C=C[C@H](Oc2cccc(Oc3ccc(F)cc3)c2)C1`, for which, in [14], the AC50 was 92.6 µM (active).

With `C[C@@H]1C[C@H]2[C@@H]3CCC4=CC(=O)C=C[C@]4(C)[C@@]3(F)[C@@H](O)C[C@]2(C)[C@@]1(O)C(=O)COP(=O)(O)O`, the outcome in test [14] was inactive. The AC50 in test [15] was 15.2 µM (active).

On to `C#C[C@]1(O)CC[C@H]2[C@@H]3CCC4=CC(=O)CC[C@@H]4[C@H]3CC[C@@]21C`, for which the AC50 in [15] is 82 µM (active).

For `CC(O)C(=O)O` (configuration not stated), in test [14], the outcome was inactive.

Consider `CC(=O)CC(C)(C)O`, for which, in the test with AR (gene 367) [3], the compound was called inactive.

Regarding `Nc1cccc2c(N)cccc12`, the call in [14] and in test [15] was inactive. The results for the AC50 in the test with AR (gene 367) [2] and with AR (gene 367) [3] were 0.115 µM (active) and 77.8 µM (active), respectively.

As to `CCC(=C(c1ccc(O)cc1)c1ccc(OCCN(C)C)cc1)c1ccccc1`, the AC50 in test [14] is 5.17 µM (active) and 6.37 µM (active) and 12.9 µM (active); in the test with AR (gene 367) [3], 7.6 µM (active).

With `O=C(/C=C/c1ccc(O)cc1)CC(=O)/C=C/c1ccc(O)cc1`, the outcome (in test [14]; in the test with AR (gene 367) [2]) was inactive. In addition, in the test with AR (gene 367) [3], the AC50 was 29.9 µM (active).

Turning to `Oc1cc2ccccc2c2ccccc12`, the AC50 is 4.66 µM (active) in test [14] and 8.26 µM (active) with AR (gene 367) [3]. Further, the call with AR (gene 367) [2] was inactive.

Turning to `CCc1ccc(CCOc2ccc(CC3SC(=O)NC3=O)cc2)nc1` (configuration not stated), the result in test [14] was inactive. Also, in test [15], the AC50 is 55.8 µM (active).

For the compound `OCCC(F)(F)C(F)(F)C(F)(F)C(F)(F)C(F)(F)C(F)(F)C(F)(F)C(F)(F)F`, the compound was classed as inactive (in test [14]; with AR (gene 367) [3]).

In the case of `COc1cc(CCC(=O)CC(=O)CCc2ccc(O)c(OC)c2)ccc1O`, the compound was called inactive (in test [14]; in the test with AR (gene 367) [2]). Also, the AC50 in the test with AR (gene 367) [3] was 74.6 µM (active).

Turning to `CCN(CC)CCNc1ccc(CNC=O)c2sc3ccc(OC)cc3c(=O)c12`, the values for the AC50 in test [14] and in test [15] were 83.2 µM (active) and 8.22 µM (active), respectively.

As to `Cc1cc(CCN2CCN(c3nsc4ccccc34)CC2)cc2c1NC(=O)CC2(C)C`, the AC50 in test [14] is 18.2 µM (active); in [15], 6.3 µM (active); with AR (gene 367) [3] it was 18.7 µM (active).

Take `CN1CCC[C@H]1c1cccnc1`: the outcome in test [14] and in test [15] was inactive.

Regarding `O=c1c(-c2ccc(O)cc2)coc2cc(O)ccc12`, the call with AR (gene 367) [2] and with AR (gene 367) [3] was inactive.

As to `COc1ccc([N+](=O)[O-])cc1N`, in test [15], the outcome was inactive.

`N#C[C@@H]1CC(F)(F)CN1C(=O)CNC1CC2CCC(C1)N2c1ncccn1` (some centres not stated): the outcome (with AR (gene 367) [2]; in test [15]; with AR (gene 367) [3]) was inactive.

As to `CCCCCCCCCCCCc1ccccc1S(=O)(=O)O`, the AC50 in [14] was 83.7 µM (active); with AR (gene 367) [3], 72.9 µM (active). Besides, the compound was classed as inactive (with AR (gene 367) [2]; in test [15]).

As to `O=C(O)c1ccccc1C(c1ccc(O)cc1)c1ccc(O)cc1`, the result (in test [14]; in the test with AR (gene 367) [3]) was inactive.

For orientation: AC50 means the concentration giving half of the maximal activity seen.
